Compound activity from PubChem BioAssay.
Sampled rows, rich in hits. Any-hit rate of the full collection: about 3.9%.
SARS 3CLpro inh = SARS-CoV 3CLpro protease inhibitors, primary screen, biochemical, quenched FRET | actives 0.14% (n = 290,000) | AID 1706, 2009 | recombinant SARS-CoV 3CLpro, quenched FRET peptide cleavage | Replicase polyprotein 1ab (Severe acute respiratory syndrome coronavirus), P0C6X7 | inhibition, % at 6 µM; in the data active means inhibition above about 12%
VHR inh abs = VHR1 phosphatase inhibitors, primary screen, biochemical, absorbance, uHTS. inhibition, % at 13.3 µM. AID 1654, 2009. actives 0.52% (n = 290,000). recombinant VHR phosphatase, pNPP absorbance; in the data active means inhibition above about 50%
BoNT-F LC inh = BoNT/F light chain protease inhibitors, primary screen, biochemical, flow cytometry, MLPCN library. actives 0.22% (n = 360,000). inhibition, % at 10 µM. Multiplex microsphere protease cleavage assay. AID 588497, 2011; in the data active means inhibition above about 35%, passing the limit was not always enough; inconclusive means no clear call, values can overlap the other calls; further: plate controls were buffer without enzyme for full effect and enzyme alone for no effect
BoNT-A LC inh2 = BoNT/A light chain protease inhibitors, primary screen, biochemical, flow cytometry, MLPCN library; Botulinum neurotoxin type A light chain protease (Clostridium botulinum A str. ATCC 3502); multiplex microsphere protease substrate cleavage; inhibition, % at 10 µM; actives 0.17% (n = 360,000); AID 588499, 2011; in the data active means inhibition above about 30%; inconclusive means no clear call, values can overlap the other calls; further: plate controls were buffer without enzyme for full effect and enzyme alone for no effect
Anthrax LF prot = Bacillus anthracis LF protease inhibitors, primary screen, biochemical, multiplex microsphere, MLPCN library. multiplex microsphere protease cleavage assay. inhibition, % at 10 µM. actives 0.12% (n = 360,000); in the data active means inhibition above about 30%; inconclusive means no clear call, values can overlap the other calls; further: plate controls were buffer without enzyme for full effect and enzyme alone for no effect
Bead autofluor = flagged as autofluorescent in microsphere protease counterscreen; compound autofluorescence counterscreen, microsphere flow cytometry; active compounds read high; fluorescence intensity (no concentration beside the values); actives 3.1% (n = 360,000); AID 624483; in the data active means fluorescence intensity above about 16000; inconclusive means no clear call, values can overlap the other calls
BoNTA LC inh 1 = BoNT/A light chain protease inhibitors, confirmation, biochemical, flow cytometry, cherry pick 1; shares compounds with BoNT-F LC inh; actives 3% (n = 720); inhibition, % at 10 µM; multiplex microsphere protease assay; in the data active means inhibition above about 32%
BoNTF LC inh 1 = BoNT/F light chain protease inhibitors, confirmation, biochemical, flow cytometry, cherry pick 1; shares compounds with BoNT-F LC inh; multiplex microsphere protease cleavage assay; inhibition, % at 10 µM; 720 tested, under 10 active
LF protease CP1 = Bacillus anthracis LF protease inhibitors, confirmation, biochemical, multiplex microsphere, cherry pick 1; shares compounds with BoNT-F LC inh; multiplex microsphere protease cleavage assay; inhibition, % at 10 µM; 720 tested, under 10 active; AID 602142, 2011
* marks the source's active call; other numbers are inactive results; ? = inconclusive; . = not tested or not shown. Unless noted, how the calls were made is not given here.

SMILES	SARS 3CLpro inh	VHR inh abs	BoNT-F LC inh	BoNT-A LC inh2	Anthrax LF prot	Bead autofluor	BoNTA LC inh 1	BoNTF LC inh 1	LF protease CP1
Cc1cc2cc(CNC(=O)c3ccc4c(c3)OCO4)ccc2n1C	-1.5	-8.7	-85.8	64.7*	-50.3	1744	7.3	-10.8	2.8
Cc1ccc(C)c2nc(N3CCCC3)c(C#N)cc12	-0.4	17.7	27.2	36.2*	26.0	4615	15.7	0.8	6.9
O=c1c2c(-c3ccccc3)csc2nc2c3ccccc3c(NCCN3CCOCC3)nn12	-4.1	21.7	1.9	32.5*	5.2	4402	6.9	-7.5	1.7
CCCCNc1c(-c2cccnc2)nc2nc(C)cc(C)n12	.	.	7.0	0.7	-6.1	5673	.	.	.
CCCCNC(=O)c1cn(C)c2ccc(S(=O)(=O)N3CC(C)CC(C)C3)cc2c1=O (configuration not stated)	0.3	-2.2	-0.4	0.8	-2.6	3795	.	.	.
CCOCCCn1c(=NC(C)=O)c(C#N)cc2c(=O)n3ccccc3nc21	0.1	26.9	?	4.1	-3.6	3019	.	.	.
C=CCN1C(=O)c2ccc(C(=O)OCC(=O)N3CCN(c4ccccc4)CC3)cc2C1=O	.	.	10.8	-1.2	-0.8	6433	.	.	.
O=C(C[n+]1cc(Br)cc(Br)c1)c1ccc(Cl)cc1	-3.6	-5.7	-11.2	8.0	5.3	3666	.	.	.
O=C(NCC(=O)N1CCCC1)NN=Cc1ccccc1O	.	.	-1.8	-0.5	-1.7	5413	.	.	.
O=C(NCCc1ccccc1)c1cc2ncc(Br)cn2n1	5.1	-2.1	0.1	0.6	2.3	2715	.	.	.
Cc1ccc(S(=O)(=O)N(CC(=O)NCc2ccncc2)Cc2ccccc2F)cc1	-0.7	7.4	34.8*	-1.5	9.9	2926	-0.4	-3.2	-1.9
Cc1ccc(OC(=O)c2cccnc2)cc1	3.4	17.7	-0.5	-0.6	-4.8	3059	.	.	.
CCn1cc(C(=O)NCc2ccccc2Cl)cn1	0.4	1.7	40.0*	4.5	2.3	2098	1.2	3.4	1.2
Cc1[nH]nc(-c2ccc(O)cc2O)c1Oc1ccccc1	1.7	29.9	-6.2	-0.3	0.3	5481	.	.	.
COc1ccc(N2C(=O)C3CCCN3C2c2ccccc2)cc1Cl (configuration not stated)	-4.3	6.2	53.3*	0.5	0.2	4581	-0.5	4.0	1.2
CCCc1oc(C(=O)O)cc1CN1CCOCC1	2.1	16.6	42.3*	8.2	11.5	8574	-1.1	0.9	1.4
COc1c(C)cccc1C(=O)NCc1ccc2c(c1)OCO2	-2.7	.	35.6*	-0.6	-12.1	3541	0.3	-3.6	1.2
COc1cc(NC(=O)c2ccc(NS(=O)(=O)c3c(C)noc3C)cc2)cc(OC)c1	7.2	10.7	-11.7	-1.6	0.6	2719	.	.	.
COc1cc(C(=O)Nc2ccc(S(=O)(=O)N3CCOCC3)cc2)c([N+](=O)[O-])cc1OC	-6.7	-5.0	-5.9	-0.3	2.1	4690	.	.	.
O=C(Nc1ccccc1C(=O)O)c1cc(S(=O)(=O)Nc2ccccc2)ccc1Cl	5.1	8.1	?	2.9	-5.8	4097	-0.3	-4.6	1.1
COc1cc(OC)cc(C(=O)NCc2ccc3c(c2)cc(C)n3C)c1	-2.1	17.6	-82.1	73.1*	-47.0	2199	0.8	-1.3	-4.0
CCCCC(CC)C1OCC(CN2CCCCC2)O1 (configuration not stated)	7.0	8.4	?	-8.0	-9.8	4297	.	.	.
CC(=O)c1sc2nc(-c3cccs3)ccc2c1N	1.4	-14.1	17.3	33.7*	7.5	7582	23.6	2.0	11.4
